# The panel holds about 83,000 compounds, 20% with a hit somewhere; the sample as a whole holds those more often.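 Compound tested at a single concentration for 48 hours in 96-well plates; a percent growth value below 10 was scored as active.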 Activity calls are given as the source filed them.
# Test system: TK-10 renal
# Assay: NCI-60 one-dose screen, 48 h (100 = growth as untreated, 0 = no growth, -100 = all killed)
# Conditions: 10 µM
row,Structure (SMILES),growth
1,O=[N+]([O-])c1cc(Cl)cc(Cl)c1O,95.1% (inactive)
2,CN(C)CCCSc1ccccc1NC1=C(Cl)C(=O)C(Nc2ccccc2SCCCN(C)C)=C(Cl)C1=O,13.8% (inactive)
3,CCN(CC)CCOc1cccc2c1C(=O)c1ccccc1C2=O,97.6% (inactive)
4,CCOC(=O)c1cc(C(=O)c2ccc(OC)c(OC)c2)n2c1ccc1ccc3cccnc3c12,70.5% (inactive)
5,CCN(CC)CCOc1ccc2c(c1O)C(=O)c1ccccc1C2=O,78% (inactive)
6,COc1cc(-c2nn(-c3cccc(NC(=O)NCCNC(=O)c4ccccc4)c3)cc2-c2ccncc2)ccc1Cl,36.3% (inactive)
7,CN(C)CCN(Cc1ccccc1)c1ccc2ccccc2n1,93.1% (inactive)
8,Nc1ccc(/C=N/Nc2ccnc3c(O)cccc23)c2cccnc12,97.7% (inactive)
9,CCOC(=O)c1cc(C(=O)c2cc(OC)c(OC)c(OC)c2)n2ccc(-c3cc[n+](CC(=O)c4cc(OC)c(OC)c(OC)c4)cc3)cc12,13.5% (inactive)
10,COc1ccc2nc(-c3ccc(Cl)cc3)cc(-c3nnc(SC/C(=N\O)c4ccccc4)n3-c3ccccc3)c2c1,111% (inactive)
11,CCN(CC)CCNc1ccc(C)c2sc3cc(Cl)ccc3c(=O)c12,50.6% (inactive)
12,C/C=C/CSC(C)(C)C(=O)NC,103% (inactive)
13,CCOS(=O)(=O)c1c(C(C)C)cc(C(C)C)cc1C(C)C,95.1% (inactive)
14,O=C(Nc1nc(-c2ccccc2)nc2c1sc(=S)n2-c1ccccc1)C(F)(F)F,117% (inactive)
15,CCOC(=O)c1cc(C(=O)c2cc(OC)c(OC)c(OC)c2)n2ncc3ccccc3c12,97.3% (inactive)
16,Cc1ccc(NCCN(C)CC(C)O)c2c(=O)c3ccccc3sc12 (stereo not given),45% (inactive)
17,COc1cc(-c2nn(-c3cccc(NC(=O)NCCNS(=O)(=O)c4ccc(Cl)cc4)c3)cc2-c2ccncc2)ccc1Cl,5.09% (active)
18,COc1cc(-c2nn(-c3cccc(NC(=O)CCN4CCN(c5ccccc5)CC4)c3)cc2-c2ccncc2)ccc1Cl,23.5% (inactive)
19,O=S(=O)(O)c1cccc(Nc2ccc3ccccc3c2)c1,115% (inactive)
20,CCCCCCCCCCOC(c1ccccc1)c1ccccc1,85.1% (inactive)

row,Structure (SMILES),growth
1,CC(=O)Nc1ccc2c(c1)C(=O)c1cccc(C(=O)O)c1-2,116% (inactive)
2,Cc1ccc(NCCNCC(C)(C)O)c2c(=O)c3ccc(Cl)cc3sc12,74.2% (inactive)
3,CN(C)CCOc1cccc(NC2=C(Cl)C(=O)C(Nc3cccc(OCCN(C)C)c3)=C(Cl)C2=O)c1,-100% (active)
4,CCOC(=O)c1cc(C(=O)c2ccc(Cl)cc2)n2ccc(-c3cc[n+](CC(=O)c4ccc(OC)cc4)cc3)cc12,124% (inactive)
5,O=C1c2ccccc2C(=O)c2c1ccc(C(Br)Br)c2[N+](=O)[O-],73.2% (inactive)
6,O=C(NCCNC(=O)c1ccc(F)cc1)Nc1ccc(-n2cc(-c3ccncc3)c(-c3ccc(Cl)c(O)c3)n2)cc1,12.3% (inactive)
7,CCN(CC)CC(=O)N(CC)c1ccc(C)c(Cl)c1,93.6% (inactive)
8,O=S(=O)(O)c1ccc(Cl)cc1,88.2% (inactive)
9,CCNCC(=O)Nc1ccc(C(=O)OCC)cc1,86.2% (inactive)
10,S=C(SSC(=S)N(c1ccccc1)c1ccccc1)N(c1ccccc1)c1ccccc1,95.3% (inactive)
11,CC(C)CCN(CCC(C)C)CC(=O)Nc1ccc(S(=O)(=O)c2ccc(NC(=O)CN(CCC(C)C)CCC(C)C)cc2)cc1,96.4% (inactive)
12,N#CCc1csc(Cc2ccccc2)n1,89.9% (inactive)
13,CCOC(=O)c1cocc1C(=O)O,118% (inactive)
14,CC(CN(C)C)Oc1ccc(OC(C)CN(C)C)c2c1C(=O)c1ccccc1C2=O (stereo not given),42.7% (inactive)
15,Cc1ccc(S(=O)(=O)N(C)CCCCCC(=O)O)cc1,89.4% (inactive)
16,Cc1ccc(NCCN(C)CC(C)O)c2c(=O)c3ccc(Cl)cc3sc12 (stereo not given),79.1% (inactive)
17,O=C(Nc1cccc2c1CCCC2)c1cc2ccccc2cc1O,88.1% (inactive)
18,COc1cc(OC)c2c(=O)c(O)c(-c3ccccc3)oc2c1,96.8% (inactive)
19,O=C1c2ccccc2C(=O)c2c1ccc(C(Br)Br)c2Cl,83.9% (inactive)
20,COc1cc(C)ccc1Oc1nc(Nc2ccc(N3CCOCC3)cc2)ncc1NC(=O)Nc1cc(C(F)(F)F)cc(C(F)(F)F)c1,51.1% (inactive)

# Test system: ACHN renal
# Assay: as above
# Conditions: 10 µM
row,Structure (SMILES),growth
1,O=[N+]([O-])c1cc(Cl)cc(Cl)c1O,99.4% (inactive)
2,CN(C)CCCSc1ccccc1NC1=C(Cl)C(=O)C(Nc2ccccc2SCCCN(C)C)=C(Cl)C1=O,-20.6% (active)
3,CCN(CC)CCOc1cccc2c1C(=O)c1ccccc1C2=O,92.5% (inactive)
4,CCOC(=O)c1cc(C(=O)c2ccc(OC)c(OC)c2)n2c1ccc1ccc3cccnc3c12,47.4% (inactive)
5,CCN(CC)CCOc1ccc2c(c1O)C(=O)c1ccccc1C2=O,56.9% (inactive)
6,COc1cc(-c2nn(-c3cccc(NC(=O)NCCNC(=O)c4ccccc4)c3)cc2-c2ccncc2)ccc1Cl,12.2% (inactive)
7,CN(C)CCN(Cc1ccccc1)c1ccc2ccccc2n1,95.8% (inactive)
8,Nc1ccc(/C=N/Nc2ccnc3c(O)cccc23)c2cccnc12,52.9% (inactive)
9,CCOC(=O)c1cc(C(=O)c2cc(OC)c(OC)c(OC)c2)n2ccc(-c3cc[n+](CC(=O)c4cc(OC)c(OC)c(OC)c4)cc3)cc12,90.7% (inactive)
10,COc1ccc2nc(-c3ccc(Cl)cc3)cc(-c3nnc(SC/C(=N\O)c4ccccc4)n3-c3ccccc3)c2c1,90.2% (inactive)
11,CCN(CC)CCNc1ccc(C)c2sc3cc(Cl)ccc3c(=O)c12,28.1% (inactive)
12,C/C=C/CSC(C)(C)C(=O)NC,108% (inactive)
13,CCOS(=O)(=O)c1c(C(C)C)cc(C(C)C)cc1C(C)C,104% (inactive)
14,O=C(Nc1nc(-c2ccccc2)nc2c1sc(=S)n2-c1ccccc1)C(F)(F)F,91.3% (inactive)
15,CCOC(=O)c1cc(C(=O)c2cc(OC)c(OC)c(OC)c2)n2ncc3ccccc3c12,78.7% (inactive)
16,Cc1ccc(NCCN(C)CC(C)O)c2c(=O)c3ccccc3sc12 (stereo not given),29.5% (inactive)
17,COc1cc(-c2nn(-c3cccc(NC(=O)NCCNS(=O)(=O)c4ccc(Cl)cc4)c3)cc2-c2ccncc2)ccc1Cl,11.3% (inactive)
18,COc1cc(-c2nn(-c3cccc(NC(=O)CCN4CCN(c5ccccc5)CC4)c3)cc2-c2ccncc2)ccc1Cl,18% (inactive)
19,O=S(=O)(O)c1cccc(Nc2ccc3ccccc3c2)c1,98% (inactive)
20,CCCCCCCCCCOC(c1ccccc1)c1ccccc1,88.8% (inactive)

row,Structure (SMILES),growth
1,CC(=O)Nc1ccc2c(c1)C(=O)c1cccc(C(=O)O)c1-2,105% (inactive)
2,Cc1ccc(NCCNCC(C)(C)O)c2c(=O)c3ccc(Cl)cc3sc12,3.43% (active)
3,CN(C)CCOc1cccc(NC2=C(Cl)C(=O)C(Nc3cccc(OCCN(C)C)c3)=C(Cl)C2=O)c1,-100% (active)
4,CCOC(=O)c1cc(C(=O)c2ccc(Cl)cc2)n2ccc(-c3cc[n+](CC(=O)c4ccc(OC)cc4)cc3)cc12,96.4% (inactive)
5,O=C1c2ccccc2C(=O)c2c1ccc(C(Br)Br)c2[N+](=O)[O-],-16.1% (active)
6,O=C(NCCNC(=O)c1ccc(F)cc1)Nc1ccc(-n2cc(-c3ccncc3)c(-c3ccc(Cl)c(O)c3)n2)cc1,9.32% (active)
7,CCN(CC)CC(=O)N(CC)c1ccc(C)c(Cl)c1,117% (inactive)
8,O=S(=O)(O)c1ccc(Cl)cc1,104% (inactive)
9,CCNCC(=O)Nc1ccc(C(=O)OCC)cc1,108% (inactive)
10,S=C(SSC(=S)N(c1ccccc1)c1ccccc1)N(c1ccccc1)c1ccccc1,114% (inactive)
11,CC(C)CCN(CCC(C)C)CC(=O)Nc1ccc(S(=O)(=O)c2ccc(NC(=O)CN(CCC(C)C)CCC(C)C)cc2)cc1,69.7% (inactive)
12,N#CCc1csc(Cc2ccccc2)n1,109% (inactive)
13,CCOC(=O)c1cocc1C(=O)O,111% (inactive)
14,CC(CN(C)C)Oc1ccc(OC(C)CN(C)C)c2c1C(=O)c1ccccc1C2=O (stereo not given),28% (inactive)
15,Cc1ccc(S(=O)(=O)N(C)CCCCCC(=O)O)cc1,102% (inactive)
16,Cc1ccc(NCCN(C)CC(C)O)c2c(=O)c3ccc(Cl)cc3sc12 (stereo not given),44.6% (inactive)
17,O=C(Nc1cccc2c1CCCC2)c1cc2ccccc2cc1O,38.4% (inactive)
18,COc1cc(OC)c2c(=O)c(O)c(-c3ccccc3)oc2c1,68% (inactive)
19,O=C1c2ccccc2C(=O)c2c1ccc(C(Br)Br)c2Cl,-74.1% (active)
20,COc1cc(C)ccc1Oc1nc(Nc2ccc(N3CCOCC3)cc2)ncc1NC(=O)Nc1cc(C(F)(F)F)cc(C(F)(F)F)c1,24.4% (inactive)
